Shown are actives, neighbours in structure and some others; about 3.9% of the full set was active somewhere.
CCHF vOTU inh – CCHFV vOTU protease inhibitors, primary screen, biochemical, Pep-AMC substrate, fluorescence | Crimean-Congo hemorrhagic fever virus L polyprotein viral ovarian tumor (vOTU) protease … | inhibition, % at 11.5 µM | 0.55% of 370,000 active | AID 651958, 2012; note: 0% = vehicle wells with enzyme and 100% = no enzyme wells
Vc quorum ag – inducers of Vibrio cholerae quorum light production without autoinducers, primary screen, BH1578 luxS cqsA deficient, single point; V. cholerae BH1578 lux reporter, luminescence, 6 h; activation, % at 18.7 µM; 0.16% of 350,000 active; AID 588436, 2011; in the data active = activation mostly above about 9.7%, no sharp cut-off
GDH-TPI inh – GDH-TPI coupling enzyme inhibitors, primary screen, artefact control for M. tuberculosis FBA inhibitor project, biochemical, absorbance, full deck; GDH-TPI coupled enzyme counterscreen, NADH absorbance; inhibition, % at 4.8 µM; 1.2% of 360,000 active; AID 588335, 2011;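 note: 0% = DMSO wells and 100% = wells lacking the enzyme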
Mtb FBA inh – Mtb FBA enzyme inhibitors, primary screen, biochemical, fluorescence, strain H37Rv; inhibition, % at 1 µM; Fructose-bisphosphate aldolase (Mycobacterium tuberculosis (strain ATCC 25618 / H37Rv)), …; 2.3% of 360,000 active; purified M. tuberculosis FBA, fluorescence read-out; in the data active = inhibition above about 27%;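 note: 0% = vehicle and 100% = reference inhibitor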
Target sequence (P9WQA3 whole entry, looked up): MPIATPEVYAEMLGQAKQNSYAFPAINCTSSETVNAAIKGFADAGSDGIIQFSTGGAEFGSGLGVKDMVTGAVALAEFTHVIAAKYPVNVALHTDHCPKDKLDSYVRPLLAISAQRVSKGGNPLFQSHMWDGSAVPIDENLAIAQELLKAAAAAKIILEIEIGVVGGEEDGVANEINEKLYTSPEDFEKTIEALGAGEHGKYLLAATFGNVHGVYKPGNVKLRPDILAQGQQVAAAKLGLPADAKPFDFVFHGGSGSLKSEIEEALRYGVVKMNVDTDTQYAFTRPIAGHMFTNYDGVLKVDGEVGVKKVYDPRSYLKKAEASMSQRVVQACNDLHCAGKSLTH
Active calls of the source: *; i = inactive; x = no result shown; + = active, no number. Cut-off read from the data, not from the text of the source, unless noted: active = inhibition above about 30%; inactive = the rest.

SMILES | CCHF vOTU inh | Vc quorum ag | GDH-TPI inh | Mtb FBA inh
C=CCNC(=S)N/N=C/c1ccccc1OCCOc1ccccc1 | 1 | i | 11 | -2
O=C(Nc1ccc([N+](=O)[O-])cc1)N1CCCCC1 | 2 | 0 | 45* | 2
O=C(COc1ccc(Br)cc1)N1CCCCCC1 | -1 | -6 | -1 | -2
O=C1CCCN1CCCNCCCn1cnc2c(OCc3ccccc3)ncnc21 | -6 | -1 | -1 | -2
CNC(=O)c1cc2ccc(OC)cc2oc1=O | -222 | -1 | 30 | +
CC(C)n1c(=O)c2ccccc2n1Cc1cn(Cc2ccccc2)nn1 | -21 | x | x | 115*
COc1ccc(OCC(O)Cn2c(N3CCCCC3)nc3c2c(=O)[nH]c(=O)n3C)cc1 (centres undefined) | -18 | i | 10 | -2
COc1ccc2cc(C(=O)NCc3ccccc3)[nH]c2c1 | 0 | 0 | -6 | 6
COc1ccc(C(=O)N2CCCCCC2)cc1OC1CCN(C(C)=O)CC1 | -7 | -1 | 1 | -1
Cc1cc(C)cc(NC(=S)NCC2CCN(C(C)c3ccccc3)C2)c1 (centres undefined) | -14 | -1 | 8 | 0
COc1ccc(/C=N/NC(=O)c2cccc([N+](=O)[O-])c2)cc1O | 10 | 0 | 32* | -2
Cc1cccc(-n2c3nc(=O)[nH]c(=O)c-3cc3cc([N+](=O)[O-])ccc32)c1 | 21 | 0 | 23 | -5
COCCCn1c(=O)/c(=C\c2cccc(OC)c2OC)s/c1=C(/C#N)C(=O)Nc1ccc(C(=O)O)cc1 | 18 | 0 | 40* | -2
CCOC(=O)c1c(N)n(Cc2ccc(OC)cc2)c2nc3ccccc3nc12 | -168 | x | x | x
O=C(Cc1cccc2ccccc12)NCC1CCCO1 (centres undefined) | 12 | -1 | 2 | 7
Cc1cc(=O)n2c(n1)NC(=NCc1ccccc1)NC2c1ccccc1 (centres undefined) | 8 | -1 | -1 | -1
CCN1C(=O)N/C(=C/c2cc(C)n(Cc3ccccc3)c2C)C1=O | 5 | x | 32* | 2
COc1cccc(N=c2oc3cc(O)ccc3cc2C(=O)NCC2CCCO2)c1 (centres undefined) | -180 | i | -1 | +
Nc1nonc1-c1noc(CCCN2C(=O)c3ccccc3C2=O)n1 | 7 | -1 | 2 | 2
CCn1ncc([N+](=O)[O-])c1C(=O)Nc1ccc(C(=O)N2CCCCC2)cc1 | -15 | 0 | -13 | -3
COC(=O)c1ccc(CSc2ncnc3c2sc2nc(N4CCOCC4)c4c(c23)CCCC4)o1 | 2 | 0 | 32* | 4
COc1ccc(C(CC(=O)c2ccc(O)cc2)S(=O)(=O)c2ccc(C)cc2)cc1 (centres undefined) | 15 | i | 34* | -1
CSc1ccc(C2Nc3cccc4cccc(c34)N2)cc1 | -9 | 1 | 5 | -1
CC(C)(C)n1cnc(C(N)=O)c1N | -5 | 0 | 1 | -3
O=C(O)Cc1ccc(C(=O)c2cccs2)s1 | 14 | -7 | 37* | -9
SMILES | CCHF vOTU inh | Vc quorum ag | GDH-TPI inh | Mtb FBA inh
CN(C)c1ccc(C=O)c(Oc2ccccc2)c1 | 4 | i | 38* | -2
N=c1c(S(=O)(=O)c2ccc(Cl)cc2)cc2c(=O)n3ccccc3nc2n1CC1CCCO1 (centres undefined) | x | i | 1 | 23
CN(C(=O)c1cnccn1)c1nnc(-c2cnccn2)s1 | 13 | -3 | 31* | -9
O=C(NC1CCCCC1)c1cc(-c2ccccc2Cl)on1 | -13 | 0 | 3 | 0
O=C1N2CCc3ccccc3C2CS(=O)(=O)N1CCc1ccccc1 (centres undefined) | 0 | x | x | x
COc1ccc([N+](=O)[O-])cc1NS(=O)(=O)c1ccc(C)cc1 | -1 | i | 5 | 0
CN(C)/C=C/c1onc(-c2ccccc2Cl)c1C#N | 12 | 0 | 43* | -2
COc1ccc(/C=N\NC(=O)COc2ccc(Cl)cc2Cl)c(C(=O)O)c1OC | -8 | -1 | 4 | 0
Cc1ccc(S(C)=O)cc1-n1c(=O)n(Cc2ccccc2)c(=O)c2[nH]cnc21 (centres undefined) | -2 | -1 | 9 | 1
CCCCN1C2=C(C(=O)CC(C)(C)C2)C(c2ccccc2)C2=C1c1ccccc1C2=O (centres undefined) | -8 | 4 | 5 | -1
Cc1ccc(C(=O)N/C(=C\c2ccccc2)C(=O)NCc2ccncc2)cc1 | 21 | -1 | 19 | -3
CCCn1nc(C(=O)Oc2ccc3c(C)cc(=O)oc3c2)c2ccccc2c1=O | -380 | 0 | 6 | +
Cc1ccc(C(=O)N/N=C\c2ccc3c(c2)OCO3)cn1 | -1 | i | 22 | 3
CCOc1ccc(C(=O)Nc2ccc(S(=O)(=O)Nc3nccc(C)n3)cc2)cc1OCC | 8 | -1 | 9 | 2
C=CCOc1ccc(/C(O)=C2\C(=O)C(=O)N(CCOC)C2c2cccnc2)cc1 (centres undefined) | -12 | i | 34* | 3
CCOC(=O)c1[nH]c2cc3c(cc2c1NC(=O)CN1CCC(C)CC1)OCO3 | -6 | 7 | 29 | 153*
Cc1cc(C(=O)N/N=C/c2cc([N+](=O)[O-])ccc2O)c2ccccc2n1 | 0 | 0 | 6 | -6
CC(=O)OC[C@H]1O[C@@H](Oc2cc(O)cc3oc(-c4ccc(O)cc4)cc(=O)c23)[C@H](O[C@@H]2O[C@@H](C)[C@H](O)[C@@H](O)[C@H]2O)[C@@H](O)[C@@H]1O | 13 | 0 | 33* | 13
Cc1ccc(/C=N/NC(=S)NC(C)C)o1 | 4 | -3 | 29 | 2
CCCCn1c(N)c(S(=O)(=O)c2ccc(C)cc2)c2nc3ccccc3nc21 | -73 | -1 | 18 | 116*
Cc1cccn2c(=O)c3cc(C(=O)NCc4ccco4)c(=N)n(C4CCCCC4)c3nc12 | x | i | 1 | 85*
N#CC(=Cc1ccc(O)cc1)C(N)=C(C#N)C#N | 10 | 0 | 37* | 10
COc1ccc([N+](=O)[O-])cc1/C=N/NC(=O)/C(=C\c1cccs1)NC(=O)c1ccccc1 | -6 | -6 | 43* | -2
COc1ccc(NC(=O)NNS(=O)(=O)c2cc(C)ccc2C)cc1OC | 19 | -1 | -5 | -1
Cc1ccc2c(c1)COc1c3ccc(C(=O)N[C@@H](CO)C(C)C)cc3nn1-2 | -17 | -1 | 21 | 33*
SMILES | CCHF vOTU inh | Vc quorum ag | GDH-TPI inh | Mtb FBA inh
COc1ccc(/C=C2\SC(=Nc3ccccc3OC)NC2=O)cc1 | 7 | -1 | 50* | -2
CN(C)c1ccc(C(=O)OCC(=O)Nc2cccc(S(=O)(=O)N3CCCC3)c2)cc1 | 0 | -1 | 14 | 6
CN1CCN(CC(=O)NN(Cc2ccccc2)c2ccccc2)CC1 | -9 | i | -9 | 2
CC1C(c2ccccc2)OCCN1C=NC#N (centres undefined) | 5 | 0 | 6 | 0
O=C(O)c1cc2c(s1)-c1ccccc1CC2 | -67 | 0 | 52* | 191*
COc1cc2c(cc1O)C(CSC)Cc1cc3c(cc1N(C)CC2)OCO3 (centres undefined) | 18 | 0 | 16 | 2

Screening results (PubChem BioAssay)
